# This excerpt belongs to a sample that is enriched for hits.
# DENV2 CPE: protects cells from dengue virus 2 cytopathic effect | DENV2-infected cells, cytopathic effect rescue, plate reader | CPE inhibition, % at 9.99 µM | 1.7% of 350,000 active | AID 651640; in the data active = CPE inhibition above about 20%, passing the limit was not always enough; inconclusive = no clear call, values can overlap the other calls; tested in BHK-21 cells
# Rtt109 HAT inh: inhibitors of Candida albicans Rtt109/Vps75 histone acetyltransferase; inhibition, % at 34.9 µM; 0.16% of 330,000 active; purified Rtt109/Vps75, ThioGlo CoA-SH fluorescence, 4 h;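 active = inhibition of at least 50% in every replicate; inconclusive = best replicate reaches 50% inhibition but some replicates fall short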
# Target sequence (Q5AAJ8 whole entry, looked up): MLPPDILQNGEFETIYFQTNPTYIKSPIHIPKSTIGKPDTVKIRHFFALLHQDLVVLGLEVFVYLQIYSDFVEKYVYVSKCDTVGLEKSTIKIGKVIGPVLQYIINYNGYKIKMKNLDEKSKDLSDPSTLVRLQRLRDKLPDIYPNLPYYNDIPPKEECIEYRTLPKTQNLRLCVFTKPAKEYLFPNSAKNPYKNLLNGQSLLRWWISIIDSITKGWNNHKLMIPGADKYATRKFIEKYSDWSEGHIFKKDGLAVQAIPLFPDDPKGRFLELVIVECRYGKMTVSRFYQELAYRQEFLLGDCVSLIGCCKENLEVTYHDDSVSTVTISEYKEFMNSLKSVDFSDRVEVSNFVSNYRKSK
# PglD inh: blocks C. jejuni PglD acetyltransferase activity. purified PglD enzyme, DTNB colorimetric CoA detection. inhibition, % at 12.5 µM. 0.098% of 360,000 active. AID 602405; in the data active = inhibition above about 16%, passing the limit was not always enough; inconclusive = no clear call, values can overlap the other calls
# N-glyco inh: N-linked glycosylation inhibition; D54 ERlucT glycosylation luciferase reporter, 24 h; percent of 100 nM tunicamycin response; reporter increase, % at 12.5 µM; 0.23% of 360,000 active;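 active = mean luciferase reporter signal, scaled so untreated is 0 and the glycosylation-blocking control 100, at or above a set limit in every replicate; inconclusive = mean reaches the limit but not every replicate does; inactive = mean below the limit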;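 also: luciferase carries N-glycosylation sites so blocking glycosylation raises the light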
# A number is an active result; i = inactive; ? = inconclusive; nt = not tested or not shown; ! = not active in a repeat.
SMILES,DENV2 CPE,Rtt109 HAT inh,PglD inh,N-glyco inh
Cc1ccc(S(=O)(=O)NCC[C@@H]2CC[C@H](NC(=O)CCN3CCCCC3)[C@H](CO)O2)cc1,72.6,nt,i,nt
COc1ccc(C)cc1NC(=O)C(c1ccccc1)N1CCN(CC(=O)N2CCCC2)CC1 (centres undefined),i,i,i,i
C[C@H]1CN([C@@H](C)CO)C(=O)c2c(c3ccccc3n2C)-c2ccccc2CO[C@@H]1CN(C)Cc1cccc(O)c1,i,nt,nt,nt
Cc1nc(C(F)(F)F)ccc1C(=O)N1CCC1(C)C(=O)NCc1ccc(Cl)cc1 (centres undefined),69,nt,i,i
Fc1ccc(CNc2ncnc3c2cnn3-c2ccccc2)cc1,nt,i,i,i
COc1ccc(CC(=O)OCC(=O)c2c(N)n(C)c(=O)n(C)c2=O)cc1OC,i,i,i,i
CCS(=O)(=O)N1CCCCN2[C@H](C1)[C@@H](c1ccc(C#Cc3ccccc3OC)cc1)[C@@H]2CO,40,nt,i,nt
O=C(CC1CC1)N1CC2(C1)[C@H](c1ccccc1)[C@H](CO)N2Cc1ccccn1,23,nt,nt,nt
COc1ccccc1-c1ccccc1[C@H]1[C@H](C#N)N(C(=O)C2CCC2)[C@H]1CO,50,nt,nt,nt
CO[C@@H]1CN(C)C(=O)c2ccc(NS(=O)(=O)c3ccc(C)cc3)cc2OC[C@@H](C)N(Cc2ccccn2)C[C@H]1C,i,nt,i,nt
Cc1noc(C)c1NC(=O)Nc1cccc2c1O[C@@H](CN(C)S(=O)(=O)c1cn(C)cn1)[C@@H](C)CN([C@@H](C)CO)C2=O,26.6,nt,i,nt
COc1cc(/C=N/N=C(N)N)ccc1OCc1ccccc1Cl,i,69,nt,i
COc1ccc(S(=O)(=O)N(C)C[C@H]2Oc3c(NS(=O)(=O)c4cccs4)cccc3C(=O)N([C@@H](C)CO)C[C@@H]2C)cc1,36,nt,nt,nt
CC(C)(C)OC(=O)N1CCC(NC(=O)c2nc[nH]c2C(=O)NCC(=O)OCc2ccccc2)CC1,38,i,i,i
CO[C@H]1CN(C)C(=O)c2ccc(NC(=O)Nc3cccc(F)c3)cc2OC[C@@H](C)N(C(=O)Nc2c(C)noc2C)C[C@@H]1C,25,nt,i,nt
COc1ccc(Br)cc1CN1CCC(N2CCCC2)CC1,25,i,i,i
CCC(=O)N1CCCCN2[C@H](C1)[C@@H](c1ccc(C#Cc3cccnc3)cc1)[C@@H]2CO,24,nt,i,nt
CC1CCCCC1N(C)C1CCN(C(=O)CNC(=O)/C=C/c2cccc(Cl)c2)CC1 (centres undefined),i,51.3,i,i
CC(C)(C)[C@H]1C=C(C(=O)N2CCOCC2)O[C@@H](OCc2ccc(CO)cc2)C1,36!,i,i,i
COc1ccc(OCC(=O)NC2CCCc3ccccc32)cc1 (centres undefined),i,i,nt,i
O=C(CN1C(=O)NC2(CCCC2)C1=O)N1CCN(S(=O)(=O)c2ccccc2[N+](=O)[O-])CC1,38,i,i,i
CC(NCC(O)COc1ccc2ccccc2c1)c1ccccc1 (centres undefined),i,i,i,i
CN1OC[C@@H]2CN(Cc3cc(Cl)cc(Cl)c3)[C@H](c3cccc(-c4ccc(C#N)cc4)c3)C[C@@H]21,24,nt,i,i
CCOc1ccc(-c2nnc(SCC(=O)Nc3ccc4c(c3)c3ccccc3n4CC)n2N)cc1,nt,i,i,73
Cc1ccccc1N1C(=O)Cc2ccccc2C1=O,i,i,i,i
SMILES,DENV2 CPE,Rtt109 HAT inh,PglD inh,N-glyco inh
Cc1cccnc1NC(=O)c1cccc(S(=O)(=O)N2CCCC2)c1,31,i,i,i
COc1ccc(-c2ccc([C@@H]3[C@H]4CN(CC5CCOCC5)CCCCN4[C@H]3CO)cc2)cc1,63,nt,i,nt
CN1CCN(C(=O)C[C@H]2C[C@@H]3c4cc(NC(=O)Cc5ccncc5)ccc4O[C@@H]3[C@@H](CO)O2)CC1,i,nt,i,nt
COc1ccc(-c2cc(C)no2)cc1S(=O)(=O)Nc1cccc(C)c1,i,i,i,i
C[C@@H]1CN([C@H](C)CO)C(=O)c2cccc(NC(=O)C3CCCCC3)c2O[C@@H]1CN(C)C(=O)Nc1ccccc1,i,nt,i,nt
CCn1c2ccccc2c2cc(NC(=O)CSc3nnc(-c4ccc(OC)c(OC)c4)n3N)ccc21,nt,i,i,i
CO[C@@H]1CN(C)C(=O)c2ccc(NC(=O)c3cnccn3)cc2OC[C@H](C)N(C(=O)C2CC2)C[C@@H]1C,i,nt,i,nt
CCOC(=O)c1ccc(N2C(=O)c3n[nH]c(C)c3C2c2ccc(OC)cc2)cc1 (centres undefined),nt,77,i,i
COc1ccc(S(=O)(=O)Nc2ccc3c(c2)C(=O)N([C@@H](C)CO)C[C@@H](C)[C@H](CN(C)C(=O)CCC(F)(F)F)OCCCC[C@@H](C)O3)cc1,i,nt,i,nt
CC1=NCCN1CCNC(=O)Nc1ccc(C(C)(C)C)cc1,24,i,i,i
O=C(O)CCc1ccc(-c2ccc(Cl)cc2)o1,nt,i,i,i
NC(=O)CC(NC(=O)Cc1ccc(Cl)cc1)c1ccc(NCc2ccccc2)c([N+](=O)[O-])c1 (centres undefined),28,i,i,i
COc1cccc(S(=O)(=O)N2C[C@H](O)COC[C@@H]3O[C@@H](CC(=O)N4CCCCC4)CC[C@H]32)c1,i,nt,i,nt
Cc1ccc(NC(=O)c2sc(Cl)nc2C)c(C)c1,nt,i,i,i
C[C@H](CO)N1C[C@H](C)[C@@H](CN(C)C(=O)Nc2cccc(F)c2)Oc2ncc(C3=CCCCC3)cc2C1=O,20,nt,i,nt
C[C@H]1CN([C@@H](C)CO)C(=O)c2c(c3ccccc3n2C)-c2ccccc2CO[C@H]1CN(C)C(=O)Nc1cccc(Cl)c1Cl,i,nt,nt,nt
COC(=O)C1=C(C)N(Cc2cccc(C(F)(F)F)c2)C(=NCC2CC2)NC1c1ccc(F)cc1 (centres undefined),61,nt,nt,nt
CS(=O)(=O)N[C@@H]1C[C@@H]2O[C@@H](CO)CC[C@@H]2O[C@@H]1CCc1ccc(-c2ccccc2F)cc1,21.4,nt,nt,nt
C[C@@H]1CN([C@@H](C)CO)C(=O)Cc2cc(NS(=O)(=O)c3cccs3)ccc2O[C@H]1CN(C)Cc1ccc(-c2ccccc2)cc1,i,nt,i,nt
CCC(=O)NCCc1nc2ccccc2n1CC(=O)c1ccccc1,76.3,i,i,i
Nc1nc2ccccc2[nH]1,i,i,i,i
O=C(C[C@H]1CC[C@@H]2[C@H](COC[C@H](O)CN2S(=O)(=O)c2ccccc2)O1)NCCN1CCCC1,28,nt,nt,nt
O=C(Cc1cccnc1)N[C@@H]1CC[C@H](CCn2cc(-c3ccccc3F)nn2)O[C@@H]1CO,44.8,nt,i,nt
COc1ccc(OCC(=O)Nc2ccc(S(=O)(=O)Nc3cc(C)on3)cc2)cc1,i,i,i,i
COc1cccc(NC(=O)N[C@H]2C=C[C@H](CC(=O)Nc3ccc(-c4ccccc4)cc3)O[C@@H]2CO)c1,i,nt,i,nt
C[C@@H]1CCCCO[C@H](CN(C)Cc2ccccc2)[C@@H](C)CN([C@@H](C)CO)C(=O)c2cc(NC(=O)C3CCCCC3)ccc2O1,i,nt,i,nt
COc1cccc(-c2ccc3c(c2)[C@@H]2[C@@H](CCN2S(=O)(=O)c2cn(C)cn2)[C@@H](CO)N3)c1,35.1,nt,i,nt

# Compound activity as filed in PubChem.
